Bioassay records as filed in PubChem.
SW480 rerep: induces DNA re-replication in SW480 colon adenocarcinoma cells | SW480 DNA re-replication, Hoechst DNA content imaging, 48 h | Potency, µM (top dose mostly 46.1 µM), actives largely listed as activators | hit rate 1.8% among 340,000 | AID 624297; also: nearly all actives have a fitted effect of over 55% in size
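DNA re-replication was detected as more nuclei of elevated Hoechst intensity after 48 hr exposure to compound (23 nL pinned per well of 250 cells).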
RORg inh: inhibitors of mouse ROR gamma transcriptional activity; P51450; Drosophila S2 Gal4-RORgamma UAS-luciferase reporter, 20 h; Potency, µM (highest dose often 53.6 µM), usual class: inhibitors; hit rate 5.4% among 310,000; AID 2551; also: nearly all actives have a fitted effect of over 60% in size
Target sequence (P51450 whole entry, looked up, the tested form may be a part): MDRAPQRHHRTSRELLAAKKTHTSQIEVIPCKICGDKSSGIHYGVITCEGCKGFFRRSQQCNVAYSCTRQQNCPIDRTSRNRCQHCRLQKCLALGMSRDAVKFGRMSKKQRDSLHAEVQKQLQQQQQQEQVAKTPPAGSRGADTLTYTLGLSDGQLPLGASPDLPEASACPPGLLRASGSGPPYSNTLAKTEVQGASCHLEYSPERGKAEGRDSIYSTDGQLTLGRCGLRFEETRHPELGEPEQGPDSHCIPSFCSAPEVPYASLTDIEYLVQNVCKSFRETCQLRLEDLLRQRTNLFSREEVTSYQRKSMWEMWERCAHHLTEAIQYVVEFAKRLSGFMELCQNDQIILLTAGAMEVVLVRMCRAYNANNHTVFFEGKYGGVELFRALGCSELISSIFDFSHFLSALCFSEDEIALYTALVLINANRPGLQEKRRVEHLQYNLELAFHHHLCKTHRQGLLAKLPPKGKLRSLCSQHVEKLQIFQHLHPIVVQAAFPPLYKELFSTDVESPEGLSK
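ROR gamma transcriptional activity was tracked as Gal4-UAS luciferase output in stably transfected Drosophila Schneider cells, with compound added 1 hr before 700 uM copper sulfate induction and a 20 hr ambient-temperature incubation.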
MCF10A rereplic: DNA re-replication induction in MCF 10a cells | MCF 10A DNA re-replication, Hoechst nuclear intensity, 48 h | Potency, µM (titrated, usually from 46.1 µM), usual class: activators | hit rate 2.9% among 350,000 | AID 624296; also: nearly all actives have a fitted effect of over 50% in size
ELG1 repair inh: inhibitors of ELG1-dependent DNA repair in HEK293T cells; HEK293T ELG1-luciferase reporter, luminescence, 16 h; DNA damage induced by 5-fluorouridine; Potency, µM (top dose mostly 46.1 µM), actives largely listed as inhibitors; hit rate 2.3% among 330,000; AID 504467; also: nearly all actives have a fitted effect of over 55% in size
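Step one: seed 2,000 cells per well. Step two: pin-transfer compound or DMSO alongside 5-fluorouridine. Step three: incubate 16 hr, 37 °C, 5% CO2. Step four: add ONE-Glo, wait 30 min, read luminescence.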
VP16 counter: inhibits Gal4-VP16 luciferase reporter, ROR gamma counter-screen; Drosophila S2 Gal4-VP16 UAS-luciferase, luminescence, 20 h; hit rate 3.5% among 310,000; Potency, µM (top dose mostly 53.6 µM), most hits filed as inhibitors;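 also: Gal4-VP16 expression switched on by copper sulfate through the metallothionein promoter; nearly all actives have a fitted effect of over 50% in size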
Numbers stand for hits; . = inactive; ? = inconclusive; / = no result given; ! = not active in a repeat; [ ] = another dose, or the depositor's remark. In the library only some 10% were active in any assay of this set; here they are far more common. Calls follow the shape of the dose curve; as a rule, active = well fitted curve in the direction sought with a large enough effect; inconclusive = small, poorly fitted or top-dose-only effect, or another doubt; inactive = no such curve, though single readings can be large; an effect the other way counts as inactive or inconclusive.

SMILES | SW480 rerep | RORg inh | MCF10A rereplic | ELG1 repair inh | VP16 counter
COc1cccc2c1C(=O)c1c(O)c3c(c(O)c1C2=O)C[C@@](O)(C(C)=O)C[C@@H]3O[C@H]1C[C@H](N)[C@H](O)[C@H](C)O1 | . | 2.5µM | . | 3.3µM | 6.3µM!
COc1ccc(CCNC(=O)CSc2nn3c(=O)c(C)nnc3s2)cc1OC | . | . | . | . | .
COCCN(C(=O)c1csnn1)C(C(=O)NC1CCCCC1)c1ccccc1 (stereo unspecified) | . | . | . | . | .
CCC/C(=N\NC(=O)C1CC1)c1ccccc1 | . | / | . | / | /
CSc1ncccc1C(=O)N1CCN(S(=O)(=O)c2ccc3c(c2)OCCO3)CC1 | . | / | . | . | /
CCc1cc2c(Sc3nc4ccccc4s3)ncnc2s1 | ? | 8.91µM | ? | . | ?
CN(c1ccccc1)S(=O)(=O)c1cccc(NC(=O)C2=NN(c3ccccc3)C(=O)CC2)c1 | ? | / | . | 7.3µM | /
O=C(OCC(=O)N1CCCc2ccccc21)c1cncc(Br)c1 | . | ? | . | . | 1.1µM
COc1ccc(CN(C)CC(=O)NC2CCCc3ccccc32)cc1OC (stereo unspecified) | 4.1µM | . | ? | . | .[10 µM]
COc1ccc(C(=O)N/N=C/c2ccc3cccc(OCc4ccccc4)c3n2)cc1 | . | . | . | 15µM | .
Cc1ccc(Cl)cc1S(=O)(=O)N1CCC(C(=O)NC2CCN(Cc3ccccc3)CC2)CC1 | ? | ? | ? | 5.2µM | 22µM
O=C(Nc1nccs1)c1sc2cc(Cl)ccc2c1Cl | . | 0.5µM | . | ? | 2.8µM
Cc1c(/C=N/NC(=O)CNc2ccccc2)c2ccccn2c1C(=O)c1ccncc1 | . | ? | . | 18.4µM | ?
CCOc1ccc(NC(=O)CCn2c(=O)[nH]c3ccsc3c2=O)cc1 | . | . | . | . | .
N#CC1=C(N)C2=CCCC[C@H]2[C@H](c2cccc(F)c2)C1(C#N)C#N | . | ? | 21µM | . | ?
CC(C)N1C/C(=C/c2cccnc2)C(=O)/C(=C/c2cccnc2)C1 | ? | ? | 1.16µM | ? | ?
O=[N+]([O-])c1cc(CN2CCN(c3cccc(C(F)(F)F)c3)CC2)c2cccnc2c1O | ? | 0.11µM | . | ? | ?
Cc1ccc(-c2csc(=S)[nH]2)cc1 | . | 7.1µM | . | ? | ?
OCC#CCSc1nnc(-c2ccccc2Br)o1 | ? | . | 12µM | ? | .
O=C(NC1CCN(Cc2ccc(Cl)cc2Cl)CC1)c1ccccc1 | . | ? | . | 13µM | .
COc1cc(C(=O)O/N=C2\CCCc3c2ccc(OC)c3[N+](=O)[O-])cc(OC)c1OC | . | . | . | . | .
Cc1nc2c(ccc3nc(NC(=O)Cc4cccc5ccccc45)sc32)s1 | . | . | ? | 5.2µM | .
COc1cc(/C=N/NC(=O)c2ccc(CSc3nc4ccccc4[nH]3)cc2)cc(OC)c1OC | ? | . | ? | 7.3µM | .
O=C(c1cccc(C(F)(F)F)c1)N1CCOc2ccccc21 | . | . | . | . | .
CC1=NN(c2ccc(C(=O)O)cc2)C(=O)/C1=C\c1ccc(OC(=O)c2cccs2)cc1 | . | 11µM | ? | . | .
SMILES | SW480 rerep | RORg inh | MCF10A rereplic | ELG1 repair inh | VP16 counter
O=C(c1ccc(Br)o1)N1CCN(c2ccc3nnc(-c4ccccc4)n3n2)CC1 | ? | . | . | ? | .
COc1ccc(C(=O)NCc2nnc(SCC(=O)Nc3nc4ccccc4s3)o2)cc1 | . | 11µM | . | . | 11µM
Cc1ccc(S(=O)(=O)N2CCOCC2)cc1C(=O)Nc1nc2ccccc2[nH]1 | . | 16µM | ? | . | 18µM
O=C(OCC(=O)N1CCc2ccccc21)c1cncc(Br)c1 | . | . | . | . | .
CCOc1ccc(-c2c(C(=O)N/N=C/c3ccoc3)nnn2-c2nonc2N)cc1 | . | ? | . | . | ?
O=C(NC(=S)Nc1ccccn1)c1cccc([N+](=O)[O-])c1 | . | 3.55µM | . | ? | ?
COc1ccc(Cl)cc1NC(=O)C/C(C)=N/NC(=O)c1ccccc1Cl | . | .[1.91 µM] | ? | . | 13µM
Cc1ccc(C)c(SCC(=O)NCC(c2ccco2)N2CCCCC2)c1 (stereo unspecified) | . | / | . | . | /
CCC(C)c1ccccc1N1CC(C(=O)Nc2cc(S(=O)(=O)N3CCOCC3)ccc2OC)CC1=O (stereo unspecified) | 16µM | / | . | / | /
COc1ccccc1N(CC(=O)NCC1CCCO1)C(=O)Cn1nnc(-c2cccs2)n1 (stereo unspecified) | . | . | ? | . | .
COc1ccc(CN2CCSc3sccc3C2=O)cc1 | . | . | . | . | .
COc1ccccc1-c1cc(C(=O)N/N=C/c2sccc2C)c2ccccc2n1 | . | 7.1µM | ? | 12µM | 8.9µM
CC(C)C(OC(=O)c1ccco1)C(=O)NCc1cccs1 (stereo unspecified) | . | . | . | . | .
NC(=O)c1sc2cc(C(F)(F)F)cnc2c1-c1ccccc1 | . | . | . | . | .
COc1cc(C)c(CNc2ccc(OC)c(OC)c2)cc1C | / | . | / | ? | .
CCN1C(=O)/C(=C2/Sc3ccccc3N2CC)S/C1=N\c1ncn[nH]1 | . | 11.2µM | ? | ? | 5.01µM
CCCC(=O)NCCCCNC(=O)CCC | . | . | . | . | .
CN1CCN(S(=O)(=O)c2ccc(Nc3ccc(F)cc3)c([N+](=O)[O-])c2)CC1 | 29µM | / | ? | . | /
CCOC(=O)c1ccc(NC(=S)N2CCN(C)CC2)cc1 | . | . | ? | . | ?
Cc1ccc2nc(-c3ccc(NC(=S)NC(=O)C(C)C)cc3)sc2c1 | . | 1.12µM | . | ? | 2.82µM
COc1cc(C(=O)NCCCNc2nc3cc(C)cc(C)c3cc2C#N)cc(OC)c1OC | . | ? | ? | ? | .
COc1ccc(/C(N)=N/OC(=O)CCCc2ccccc2)cc1OC | . | . | ? | ? | .
CN1CCN(c2ccccc2NC(=O)c2ccc(N3CCCC3)c([N+](=O)[O-])c2)CC1 | . | . | . | ? | .
CCC[C@@H]1CC(C(=O)NC(C2O[C@H](SC)C(OP(=O)(O)O)[C@H](O)[C@H]2O)[C@H](C)Cl)N(C)C1 (stereo partly specified) | / | . | / | / | .
O=c1[nH]c(NCc2ccco2)nnc1Cc1ccccc1Cl | 7.31µM | . | ? | / | .
SMILES | SW480 rerep | RORg inh | MCF10A rereplic | ELG1 repair inh | VP16 counter
Fc1ccccc1NC(=S)NCc1ccc(Cl)cc1 | . | 11µM | . | . | ?
Cc1ccc(Cn2nnc3c(=O)n(CC(=O)OCc4ccccc4)cnc32)cc1 | . | . | . | . | .
COc1ccc(OCC(=O)Nc2ccc(S(=O)(=O)N3CCOCC3)cc2)cc1 | . | . | . | . | .
COc1cccc(C(C(=O)NC2CCCC2)N(Cc2cccnc2)C(=O)Cc2cccs2)c1 (stereo unspecified) | . | . | . | . | .
Cc1cccc(Cn2ncc(Cl)c(Cl)c2=O)c1 | 5.8µM | ? | 13µM | ? | ?
COc1cc(OC)cc(-c2nnc(NC(=O)c3ccc4c(c3)OCCO4)o2)c1 | . | 0.32µM | . | . | 0.63µM
Cc1c(OCC(=O)NCCCn2ccnc2)ccc2c3c(c(=O)oc12)CCC3 | . | . | . | . | .
CC(C)(O)C#Cc1ccc(C(=O)Nc2ccc3c(c2)OCO3)s1 | . | ? | . | ? | .
